# Measurements reported in ChEMBL document CHEMBL1961873, “Compounds: GSK PKIS; Assays: Nanosyn kinase panel” (2012).
# Assays:
# [1] = molecular target: T1, Tyrosine-protein kinase receptor TYRO3 (Homo sapiens) (UniProt Q06418); conditions: at 1 µM
# T1 sequence (whole entry): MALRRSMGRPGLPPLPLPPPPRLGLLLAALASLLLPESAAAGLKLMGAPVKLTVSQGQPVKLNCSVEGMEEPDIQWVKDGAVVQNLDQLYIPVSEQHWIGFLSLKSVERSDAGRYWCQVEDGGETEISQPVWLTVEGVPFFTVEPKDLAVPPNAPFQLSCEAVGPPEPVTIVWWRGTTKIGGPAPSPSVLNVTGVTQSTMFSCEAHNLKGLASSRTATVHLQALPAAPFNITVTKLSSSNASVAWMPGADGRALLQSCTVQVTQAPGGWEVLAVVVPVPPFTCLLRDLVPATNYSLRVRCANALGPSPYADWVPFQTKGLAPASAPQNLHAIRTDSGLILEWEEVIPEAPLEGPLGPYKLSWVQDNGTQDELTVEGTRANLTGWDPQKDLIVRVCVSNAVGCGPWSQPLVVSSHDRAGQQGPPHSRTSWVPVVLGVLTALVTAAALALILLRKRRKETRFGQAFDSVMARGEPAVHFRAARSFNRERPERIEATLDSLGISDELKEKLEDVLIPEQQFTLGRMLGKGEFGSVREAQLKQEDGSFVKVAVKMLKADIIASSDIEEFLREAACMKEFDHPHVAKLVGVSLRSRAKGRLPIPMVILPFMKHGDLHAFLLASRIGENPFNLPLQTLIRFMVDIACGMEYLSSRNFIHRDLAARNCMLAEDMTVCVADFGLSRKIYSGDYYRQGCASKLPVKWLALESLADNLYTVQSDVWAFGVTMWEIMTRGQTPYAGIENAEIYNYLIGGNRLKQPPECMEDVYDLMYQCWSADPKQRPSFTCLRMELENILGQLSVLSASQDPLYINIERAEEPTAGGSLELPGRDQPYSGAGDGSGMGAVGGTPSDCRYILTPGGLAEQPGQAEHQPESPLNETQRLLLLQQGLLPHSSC
# [2] = molecular target: Tyrosine-protein kinase Yes (Homo sapiens) (UniProt P07947); conditions: at 0.1 µM
# [3] = molecular target: Tyrosine-protein kinase Yes (Homo sapiens) (UniProt P07947); conditions: at 1 µM
# [4] = molecular target: T2, Tyrosine-protein kinase ZAP-70 (Homo sapiens) (UniProt P43403); conditions: at 0.1 µM
# T2 sequence (whole entry): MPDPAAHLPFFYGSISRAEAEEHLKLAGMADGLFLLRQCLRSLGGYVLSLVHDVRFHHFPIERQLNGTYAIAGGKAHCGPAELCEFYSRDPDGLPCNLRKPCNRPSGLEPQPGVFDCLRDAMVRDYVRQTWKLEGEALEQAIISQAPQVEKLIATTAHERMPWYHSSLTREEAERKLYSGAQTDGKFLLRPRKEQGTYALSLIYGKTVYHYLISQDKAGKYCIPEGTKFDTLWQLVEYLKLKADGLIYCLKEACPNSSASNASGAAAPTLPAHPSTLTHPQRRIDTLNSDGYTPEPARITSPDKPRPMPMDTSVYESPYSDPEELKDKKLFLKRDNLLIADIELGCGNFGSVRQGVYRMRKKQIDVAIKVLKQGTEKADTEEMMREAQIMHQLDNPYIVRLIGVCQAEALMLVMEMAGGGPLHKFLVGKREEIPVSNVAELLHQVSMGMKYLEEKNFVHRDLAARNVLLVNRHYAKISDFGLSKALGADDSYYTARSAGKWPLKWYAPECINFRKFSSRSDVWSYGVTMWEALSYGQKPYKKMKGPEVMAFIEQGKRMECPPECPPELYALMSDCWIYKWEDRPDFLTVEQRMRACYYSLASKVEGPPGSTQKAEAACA
# [5] = molecular target: T2, Tyrosine-protein kinase ZAP-70 (Homo sapiens); conditions: at 1 µM
# [6] = molecular target: Serine/threonine-protein kinase B-raf (Homo sapiens) (UniProt P15056); conditions: at 0.1 µM
# [7] = molecular target: Serine/threonine-protein kinase B-raf (Homo sapiens) (UniProt P15056); conditions: at 1 µM
# [8] = system: Serine/threonine-protein kinase B-raf (Homo sapiens), P15056 [V600E]; conditions: at 0.1 µM
# [9] = system: Serine/threonine-protein kinase B-raf (Homo sapiens), P15056 [V600E]; conditions: at 1 µM
# [10] = molecular target: RAF proto-oncogene serine/threonine-protein kinase (Homo sapiens) (UniProt P04049); conditions: at 0.1 µM
# [11] = molecular target: RAF proto-oncogene serine/threonine-protein kinase (Homo sapiens) (UniProt P04049); conditions: at 1 µM
# [12] = molecular target: T3, Interleukin-1 receptor-associated kinase 4 (Homo sapiens) (UniProt Q9NWZ3); conditions: at 0.1 µM
# T3 sequence (whole entry): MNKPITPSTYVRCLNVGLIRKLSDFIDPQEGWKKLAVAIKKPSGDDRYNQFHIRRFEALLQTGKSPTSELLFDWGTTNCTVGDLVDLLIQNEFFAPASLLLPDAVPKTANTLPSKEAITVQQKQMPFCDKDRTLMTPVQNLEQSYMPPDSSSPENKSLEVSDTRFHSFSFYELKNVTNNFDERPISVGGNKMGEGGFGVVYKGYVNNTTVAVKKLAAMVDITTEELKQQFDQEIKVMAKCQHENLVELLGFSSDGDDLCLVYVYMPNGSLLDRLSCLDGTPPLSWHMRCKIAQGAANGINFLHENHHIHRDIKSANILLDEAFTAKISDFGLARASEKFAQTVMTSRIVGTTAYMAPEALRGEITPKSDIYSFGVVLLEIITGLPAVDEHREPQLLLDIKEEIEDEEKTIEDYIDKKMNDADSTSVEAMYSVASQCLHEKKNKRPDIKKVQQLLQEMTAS
# [13] = molecular target: T3, Interleukin-1 receptor-associated kinase 4 (Homo sapiens); conditions: at 1 µM
# [14] = molecular target: Leucine-rich repeat serine/threonine-protein kinase 2 (Homo sapiens) (UniProt Q5S007); conditions: at 0.1 µM
# [15] = molecular target: Leucine-rich repeat serine/threonine-protein kinase 2 (Homo sapiens) (UniProt Q5S007); conditions: at 1 µM
# [16] = system: Leucine-rich repeat serine/threonine-protein kinase 2 (Homo sapiens), Q5S007 [G2019S]; conditions: at 0.1 µM
# [17] = system: Leucine-rich repeat serine/threonine-protein kinase 2 (Homo sapiens), Q5S007 [G2019S]; conditions: at 1 µM
# Chain of Leucine-rich repeat serine/threonine-protein kinase 2 (Homo sapiens) (Q5S007 whole entry): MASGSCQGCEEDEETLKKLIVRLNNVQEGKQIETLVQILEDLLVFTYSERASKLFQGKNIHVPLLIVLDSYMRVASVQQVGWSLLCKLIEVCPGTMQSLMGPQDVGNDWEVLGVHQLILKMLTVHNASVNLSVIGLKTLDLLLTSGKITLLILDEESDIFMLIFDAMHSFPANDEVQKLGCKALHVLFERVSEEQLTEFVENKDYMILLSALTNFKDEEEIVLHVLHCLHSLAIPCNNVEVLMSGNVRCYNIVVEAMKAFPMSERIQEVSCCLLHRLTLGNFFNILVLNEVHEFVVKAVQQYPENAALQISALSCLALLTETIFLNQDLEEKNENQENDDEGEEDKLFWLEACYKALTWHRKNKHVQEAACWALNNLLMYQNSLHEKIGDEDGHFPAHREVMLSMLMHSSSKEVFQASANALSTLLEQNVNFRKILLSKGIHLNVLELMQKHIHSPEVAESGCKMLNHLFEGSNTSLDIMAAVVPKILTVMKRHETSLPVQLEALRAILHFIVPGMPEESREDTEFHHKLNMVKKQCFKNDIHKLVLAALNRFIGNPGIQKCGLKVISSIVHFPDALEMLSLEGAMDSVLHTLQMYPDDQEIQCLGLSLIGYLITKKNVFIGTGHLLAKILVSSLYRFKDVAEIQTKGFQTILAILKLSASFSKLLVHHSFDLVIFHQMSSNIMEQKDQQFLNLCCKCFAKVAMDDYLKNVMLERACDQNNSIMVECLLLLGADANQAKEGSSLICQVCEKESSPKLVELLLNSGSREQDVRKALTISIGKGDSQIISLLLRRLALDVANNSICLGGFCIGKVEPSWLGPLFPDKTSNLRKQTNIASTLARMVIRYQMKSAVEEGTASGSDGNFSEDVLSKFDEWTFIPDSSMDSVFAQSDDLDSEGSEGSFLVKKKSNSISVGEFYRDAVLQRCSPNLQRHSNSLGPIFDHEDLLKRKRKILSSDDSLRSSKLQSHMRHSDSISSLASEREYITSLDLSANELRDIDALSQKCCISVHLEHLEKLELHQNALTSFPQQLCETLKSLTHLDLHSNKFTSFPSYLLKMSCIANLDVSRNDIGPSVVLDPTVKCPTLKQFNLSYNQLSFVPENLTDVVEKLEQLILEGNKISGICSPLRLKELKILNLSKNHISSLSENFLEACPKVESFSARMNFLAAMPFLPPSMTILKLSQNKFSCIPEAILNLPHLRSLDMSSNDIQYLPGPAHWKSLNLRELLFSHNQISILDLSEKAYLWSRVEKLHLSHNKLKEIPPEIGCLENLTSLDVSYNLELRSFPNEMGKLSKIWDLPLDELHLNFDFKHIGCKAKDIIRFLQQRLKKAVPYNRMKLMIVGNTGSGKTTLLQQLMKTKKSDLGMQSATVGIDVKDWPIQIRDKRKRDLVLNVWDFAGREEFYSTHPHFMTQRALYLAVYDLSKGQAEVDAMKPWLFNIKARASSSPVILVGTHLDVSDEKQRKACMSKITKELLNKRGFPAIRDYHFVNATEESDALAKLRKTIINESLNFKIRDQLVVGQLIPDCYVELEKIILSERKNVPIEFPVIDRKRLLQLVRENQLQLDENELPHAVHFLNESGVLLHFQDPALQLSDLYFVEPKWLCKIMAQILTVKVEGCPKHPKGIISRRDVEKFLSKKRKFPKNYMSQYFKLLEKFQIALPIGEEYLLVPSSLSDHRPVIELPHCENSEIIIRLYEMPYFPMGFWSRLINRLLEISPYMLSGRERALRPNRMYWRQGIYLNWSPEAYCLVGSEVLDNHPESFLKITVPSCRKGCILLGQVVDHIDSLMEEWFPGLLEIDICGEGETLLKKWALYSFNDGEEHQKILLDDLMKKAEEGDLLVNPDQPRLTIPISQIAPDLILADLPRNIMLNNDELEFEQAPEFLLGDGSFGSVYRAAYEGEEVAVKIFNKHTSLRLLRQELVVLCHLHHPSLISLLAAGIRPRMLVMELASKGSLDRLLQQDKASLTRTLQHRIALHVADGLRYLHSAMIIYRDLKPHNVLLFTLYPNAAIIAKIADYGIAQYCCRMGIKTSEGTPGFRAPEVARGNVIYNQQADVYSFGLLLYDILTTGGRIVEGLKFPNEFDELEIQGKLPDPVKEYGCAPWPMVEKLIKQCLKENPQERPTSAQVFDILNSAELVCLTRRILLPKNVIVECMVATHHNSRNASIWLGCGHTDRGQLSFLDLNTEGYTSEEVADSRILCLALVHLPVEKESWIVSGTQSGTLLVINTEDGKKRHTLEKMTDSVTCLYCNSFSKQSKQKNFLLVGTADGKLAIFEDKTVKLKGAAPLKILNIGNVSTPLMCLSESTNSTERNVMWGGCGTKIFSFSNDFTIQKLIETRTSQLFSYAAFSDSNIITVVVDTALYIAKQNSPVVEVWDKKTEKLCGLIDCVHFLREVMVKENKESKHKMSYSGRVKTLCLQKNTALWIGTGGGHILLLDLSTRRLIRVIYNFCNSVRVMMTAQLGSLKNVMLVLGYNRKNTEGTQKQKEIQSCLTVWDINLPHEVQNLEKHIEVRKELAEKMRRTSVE
# Chain of Serine/threonine-protein kinase B-raf (Homo sapiens), P15056 [V600E] (P15056 whole entry V600E): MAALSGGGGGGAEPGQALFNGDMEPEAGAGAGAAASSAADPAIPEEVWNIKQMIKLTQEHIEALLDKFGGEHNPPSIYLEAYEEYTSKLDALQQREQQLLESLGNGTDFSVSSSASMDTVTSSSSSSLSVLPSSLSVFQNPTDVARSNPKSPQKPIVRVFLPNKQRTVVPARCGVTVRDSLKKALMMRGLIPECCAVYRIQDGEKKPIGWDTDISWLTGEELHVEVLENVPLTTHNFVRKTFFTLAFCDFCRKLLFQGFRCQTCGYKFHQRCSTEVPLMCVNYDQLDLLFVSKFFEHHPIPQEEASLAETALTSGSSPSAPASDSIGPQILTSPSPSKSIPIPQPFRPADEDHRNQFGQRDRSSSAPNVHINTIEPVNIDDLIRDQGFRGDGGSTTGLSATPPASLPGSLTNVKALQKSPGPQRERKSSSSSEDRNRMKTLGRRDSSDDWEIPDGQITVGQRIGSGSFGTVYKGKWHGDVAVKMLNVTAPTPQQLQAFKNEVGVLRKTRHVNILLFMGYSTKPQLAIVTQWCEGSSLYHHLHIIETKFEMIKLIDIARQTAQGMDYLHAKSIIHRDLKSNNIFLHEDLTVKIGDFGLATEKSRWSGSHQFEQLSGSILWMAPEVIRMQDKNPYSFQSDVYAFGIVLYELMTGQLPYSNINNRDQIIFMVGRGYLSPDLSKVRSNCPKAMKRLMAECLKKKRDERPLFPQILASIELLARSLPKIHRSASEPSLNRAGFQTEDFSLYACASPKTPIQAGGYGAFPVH
# Chain of Leucine-rich repeat serine/threonine-protein kinase 2 (Homo sapiens), Q5S007 [G2019S] (Q5S007 whole entry G2019S): as the sequence (Q5S007 whole entry) above, with G2019S counted along it
# Chain of Serine/threonine-protein kinase B-raf (Homo sapiens) (P15056 whole entry): as the sequence (P15056 whole entry V600E) above, with E600V counted along it
# Chain of Tyrosine-protein kinase Yes (Homo sapiens) (P07947 2-543 limits assumed): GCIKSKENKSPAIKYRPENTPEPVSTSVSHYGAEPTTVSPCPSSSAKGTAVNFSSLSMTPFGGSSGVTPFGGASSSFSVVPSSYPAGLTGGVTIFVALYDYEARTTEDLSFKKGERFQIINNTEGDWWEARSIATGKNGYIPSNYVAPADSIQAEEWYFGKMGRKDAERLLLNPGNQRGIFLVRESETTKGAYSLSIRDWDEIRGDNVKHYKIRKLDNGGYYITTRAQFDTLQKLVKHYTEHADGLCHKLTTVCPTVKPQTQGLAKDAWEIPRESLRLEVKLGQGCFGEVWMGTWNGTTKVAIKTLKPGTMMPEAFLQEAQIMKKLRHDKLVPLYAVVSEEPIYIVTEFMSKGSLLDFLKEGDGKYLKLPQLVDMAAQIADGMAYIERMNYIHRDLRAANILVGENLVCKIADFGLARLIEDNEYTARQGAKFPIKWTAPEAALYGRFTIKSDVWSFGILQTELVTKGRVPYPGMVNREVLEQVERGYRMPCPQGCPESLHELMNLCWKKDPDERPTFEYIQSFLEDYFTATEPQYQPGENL
# Chain of RAF proto-oncogene serine/threonine-protein kinase (Homo sapiens) (P04049 whole entry): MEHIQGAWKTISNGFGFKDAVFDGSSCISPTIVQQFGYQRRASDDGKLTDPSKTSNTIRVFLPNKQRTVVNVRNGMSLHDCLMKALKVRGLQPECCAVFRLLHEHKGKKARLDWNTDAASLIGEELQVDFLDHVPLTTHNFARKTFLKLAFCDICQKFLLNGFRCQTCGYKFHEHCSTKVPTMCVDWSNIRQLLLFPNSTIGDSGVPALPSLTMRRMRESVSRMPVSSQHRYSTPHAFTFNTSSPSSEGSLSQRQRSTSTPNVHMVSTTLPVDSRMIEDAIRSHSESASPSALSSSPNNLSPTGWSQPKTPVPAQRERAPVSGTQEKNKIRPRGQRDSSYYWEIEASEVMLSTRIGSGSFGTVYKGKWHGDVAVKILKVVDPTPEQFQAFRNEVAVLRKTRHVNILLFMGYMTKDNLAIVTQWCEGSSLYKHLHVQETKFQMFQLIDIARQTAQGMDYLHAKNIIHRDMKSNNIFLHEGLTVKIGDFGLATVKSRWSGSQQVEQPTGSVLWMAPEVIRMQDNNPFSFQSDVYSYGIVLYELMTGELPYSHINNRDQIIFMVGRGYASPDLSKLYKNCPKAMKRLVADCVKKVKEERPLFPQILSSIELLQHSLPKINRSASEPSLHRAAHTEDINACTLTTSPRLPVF
Compound,inhibition [1],inhibition [2],inhibition [3],inhibition [4],inhibition [5],inhibition [6],inhibition [7],inhibition [8],inhibition [9],inhibition [10],inhibition [11],inhibition [12],inhibition [13],inhibition [14],inhibition [15],inhibition [16],inhibition [17]
COc1cc(Nc2ncc(-c3ccccc3)o2)cc(OC)c1OC,1.3%,11.5%,46.6%,-2.95%,0.62%,-1.68%,-1.94%,-1.66%,-1.09%,-3.29%,-4.59%,-0.52%,0.55%,0.73%,8.78%,4.17%,21.3%
COc1cc2ncn(-c3cc(OCc4ccccc4C(F)(F)F)c(C(C)=O)s3)c2cc1OC,2.25%,2.59%,6.19%,-0.08%,-3.94%,5.13%,5.83%,4.21%,4.4%,-0.73%,-1.56%,0.98%,1.4%,3.23%,6.15%,3.58%,6.68%
Fc1ccc(-c2ncn(C3CCNCC3)c2-c2ccnc(Oc3ccc4c(c3)OCO4)n2)cc1,3.42%,3.41%,3.52%,0.26%,-6.92%,7.39%,12.7%,6.25%,8.22%,1.31%,-0.17%,2.54%,2.7%,5.57%,11.2%,6.45%,10.9%
COc1cccc(/C=N/Nc2ncnc3c2cnn3-c2cccc(OC)c2)c1,4.49%,2.39%,8.43%,1.23%,2.81%,4.82%,6.54%,4.25%,4.68%,1.07%,-1.82%,1.63%,2.48%,-1.62%,0.55%,0.17%,5.07%
c1ccc(Oc2ccc(Nc3ncc(-c4ccccc4)o3)cc2)cc1,1.97%,0.58%,-0.25%,1.43%,0.91%,1.29%,1.47%,2.23%,1.97%,0.01%,1.5%,1.75%,0.97%,1.55%,3.95%,4.15%,6.81%
CCc1nccc2c1nc(-c1nonc1N)n2CC,-0.82%,0.39%,1.95%,1.4%,0.96%,-0.39%,1.49%,0.46%,1.01%,-4.45%,-5.16%,2.27%,-1.82%,0.68%,2.47%,0.78%,2.99%
CCS(=O)(=O)c1ccc(OC)c(Nc2ncc(-c3cccc(-c4ccccc4F)c3)o2)c1,19.6%,25.7%,73%,1.06%,-0.05%,1.09%,1.46%,0.74%,1.89%,-0.07%,-8.29%,1.45%,0.38%,1.95%,11.6%,4.86%,19.5%
Nc1nccc(-c2c(-c3ccc(F)cc3)ncn2C2CCC(O)CC2)n1 (stereo unspecified),2.9%,5.1%,40%,-8.32%,1.54%,-2.22%,-1.06%,-3.35%,-2.66%,-4.81%,-9.19%,-0.79%,-1%,-0.71%,0.86%,1.56%,4.03%
